From PubChem BioAssay (NCI)
About 83,000 compounds went through this panel and 20% of them were active in at least one assay; those are over-represented in the sample as a whole.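 Interpretation: 100, growth as untreated; towards 0, rising growth inhibition; 0, no net growth; 0 to -100, cell death. Compounds scoring below 10 were considered active.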

Key:
Assay in all cases: NCI-60 one-dose screen, 48 h (100 = growth as untreated, 0 = no growth, -100 = all killed)
[1] = test system: T-47D breast; details: 10 µM
[2] = test system: BT-549 breast; details: 10 µM
[3] = test system: MDA-MB-435 melanoma; details: 10 µM
[4] = test system: SW-620 colon; details: 10 µM
[5] = test system: MCF7 breast; details: 10 µM unless noted
[6] = test system: HCT-116 colon; details: 10 µM
[7] = test system: KM12 colon; details: 10 µM
[8] = test system: HCC-2998 colon; details: 10 µM

Measured: growth

O=[N+]([O-])c1ccc(/C=C/C=C/c2ccccc2)c(Cl)c1
inactive: [1] 74.3% | [2] 102% | [3] 99.5% | [4] 98.1% | [5] 74.2% | [6] 76.6% | [7] 94.5%

COc1cc(C2NC(=O)C(C#N)=C(Nc3cccc(C)c3)S2)ccc1O (stereo not given)
inactive: [1] 93.5% | [2] 101% | [3] 104% | [4] 104% | [5] 92.9% | [6] 103% | [8] 106% | [7] 104%

O=C(O)c1cccc([N+](=O)[O-])c1O
inactive: [1] 101% | [2] 93.6% | [3] 101% | [4] 105% | [5] 119% | [6] 98.9% | [7] 110%

O=C(O)/C=C/c1ccc2c(c1)CCC2
inactive: [1] 104% | [2] 100% | [3] 99.8% | [4] 106% | [5] 109% | [6] 105% | [7] 106%

CCC/C=C(\C)C(C)(C#N)C(=O)OCC (stereo not given)
inactive: [1] 112% | [2] 116% | [3] 96.3% | [4] 109% | [5] 97.1% | [6] 120% | [8] 118% | [7] 110%

CC(C)(N)COS(=O)(=O)O
inactive: [1] 108% | [2] 100% | [3] 94.6% | [4] 101% | [5] 95.5% | [6] 95.4% | [8] 112% | [7] 99.1%

CC(=O)c1ccc(N=C(C#N)C2=C(O)c3ccccc3C2=O)cc1
inactive: [1] 93.4% | [2] 98.3% | [3] 110% | [4] 114% | [5] 83.1% | [6] 106% | [8] 98.1% | [7] 107%

CC(=O)Nc1cccc(NC(C)=O)n1
inactive: [1] 87.1% | [2] 107% | [3] 101% | [4] 99.1% | [5] 99% | [6] 98.9% | [8] 130% | [7] 105%

Oc1ccccc1O
inactive: [1] 95.2% | [2] 96% | [3] 110% | [4] 94.7% | [5] 82.5% | [6] 87.6% | [7] 86.5%

NC(=S)N/N=C/c1ccc(N)cc1
inactive: [1] 93.9% | [2] 96.3% | [3] 105% | [4] 104% | [5] 94.8% | [6] 94.1% | [8] 104% | [7] 103%

COC(=O)c1ccccc1Br
inactive: [1] 109% | [2] 109% | [3] 98.5% | [4] 109% | [5] 106% | [6] 92% | [7] 94.7%

CCCNc1ccc(C2=NCCCN2)cc1
inactive: [1] 97.3% | [2] 90% | [3] 95.9% | [4] 102% | [5] 97.7% | [6] 97% | [7] 94.5%

OCC1OC(OC2C(O)C(CO)OC2(CO)OC2OC(CO)C(O)C(O)C2O)C(O)C(O)C1O (stereo not given)
inactive: [1] 110% | [2] 105% | [3] 111% | [4] 111% | [5] 95% | [6] 97.8% | [7] 109%

CCCCOC(OCCCC)c1ccccc1
inactive: [1] 100% | [2] 107% | [3] 112% | [4] 110% | [5] 97.8% | [6] 112% | [7] 110%

CC(C)(C)c1cc(O)c(C(C)(C)C)cc1O
inactive: [1] 95% | [2] 81.3% | [3] 91.9% | [4] 97% | [5] 83.7% | [6] 86.6% | [7] 101%

CCS(=O)(=O)c1cc(=O)[nH]c(=O)[nH]1
inactive: [1] 114% | [2] 115% | [3] 86.7% | [4] 112% | [5] 106% | [6] 104% | [8] 116% | [7] 107%

NC(N)=Nc1cc2ccccc2c2ccccc12
inactive: [1] 88.1% | [2] 81.2% | [3] 84.8% | [4] 76.6% | [5] 81% | [6] 65.9% | [7] 81%

O=[N+]([O-])c1ccccc1S(=O)c1ccccc1[N+](=O)[O-]
inactive: [1] 73.1% | [2] 95.3% | [3] 72.2% | [4] 44.6% | [5] 95.2% | [6] 51.8% | [7] 88.1%

O=c1cc(-c2ccccc2)[nH]c(=S)[nH]1
inactive: [1] 107% | [2] 97.5% | [3] 104% | [4] 104% | [5] 95.3% | [6] 101% | [7] 96.7%

CC(=O)c1cc2c(cc1F)C(C)(C)CCC2(C)C
inactive: [1] 109% | [2] 101% | [3] 106% | [4] 102% | [5] 101% | [6] 94.4% | [7] 107%

CC(=O)OC(OC(C)=O)C1CCCO1 (stereo not given)
inactive: [1] 101% | [2] 95.8% | [3] 108% | [4] 107% | [5] 92.1% | [6] 91.3% | [7] 101%

CC(C)OC(C(=O)O)c1ccccc1 (stereo not given)
inactive: [1] 91.5% | [2] 100% | [3] 115% | [4] 103% | [5] 93% | [6] 101% | [7] 105%

CC1NC(=O)NC1CCCCCC(=O)O (stereo not given)
inactive: [1] 101% | [2] 105% | [3] 117% | [4] 105% | [5] 99.8% | [6] 105% | [7] 98.7%

O=C(N/N=C/c1ccccc1O)Nc1nn[nH]n1
inactive: [1] 105% | [2] 111% | [3] 98.3% | [4] 101% | [5] 88.6% | [6] 89% | [7] 114%
